“And” between values parts separate entries of the source, which are not always exact repeats. Equal values may be shown once. Screen size: about 260,000 compounds; about 1,500 (0.58%) were called active. About 5% were inconclusive and are not listed. Not all results are given here. Results with a measured potency or affinity are listed apart. Values without a mark were called inactive.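 The calls were made as follows: active = inhibition above a set limit at one or more doses, reproduced on every date tested; inconclusive = results disagree between test dates, or hit never tested in dose response; inactive = the rest.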
Target: Virion infectivity factor (Human immunodeficiency virus type 1 group M subtype B (isolate BH10)) + Virion infectivity factor (Human immunodeficiency virus type 1 group M subtype B (isolate BRU/LAI)) + Virion infectivity factor (Human immunodeficiency virus type 1 group M subtype B (isolate PCV12)) + Virion infectivity factor (Human immunodeficiency virus type 1 group M subtype B (isolate HXB2)) + DNA dC->dU-editing enzyme APOBEC-3G (Homo sapiens) (UniProt P69720+P69721+P69722+P69723+Q9HC16)
Experiment: HIV-1 Vif–A3G interaction blockers – biochemical, TR-FRET, GST-Vif 1-94, biotin-A3G peptide, dose response retest, primary screen (AID 1117319);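 also: Vif residues 1-94 fused to GST binding biotinylated APOBEC3G peptide 110-148; 0% = full assay without inhibitor and 100% = GST in place of GST-Vif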
Settings: TR-FRET GST-Vif / biotin-A3G peptide binding; stronger effect = higher value

SMILES	inhibition
CCOc1ccc(-c2nnn(CC(=O)c3ccc4c(c3)OCCO4)n2)cc1	-11.1%
COc1ccc(-c2nnn(CC(=O)c3ccc4c(c3)OCCO4)n2)cc1OC	21.5%
CN(C)c1ccc(CNC(=O)C2CCN(S(=O)(=O)c3ccc4c(c3)oc(=O)n4C)CC2)cc1	-3.31%
CCC1=NNc2cccc3c(OC)ccc1c23	10.8%
COc1ccc2c3c(cccc13)OCC2=O	24.2%
COc1ccccc1NC(=O)c1nnn(Cc2ccccc2)c1NC(=O)C(F)(F)F	0.14%
CCn1cc(S(=O)(=O)Nc2nc3ccc(OC)cc3s2)cn1	-2.85%
Cn1c(SCc2ccccc2)nccc1=O	1.19%
Nc1ccccc1SCc1ccccc1	-5.9%
CCOC(=O)c1nnc2cc(-c3ccc(Br)cc3)nn2c1C	1.62%
COc1ccccc1OCCSc1nc(N)cc(N)n1	4.3%
COc1ccc2nc3cccc(OC)c3nc2c1	15.1%
COc1ccc2nc3ccccc3nc2c1NC(=O)c1ccc(Br)cc1	-5.53%
Cc1ccc(-n2nc(-c3ccco3)cc2C(=O)NCc2cccnc2)cc1	9.86%
CCOC(=O)c1cc(-c2ccco2)nn1-c1ccc(C)cc1	-3.18%
CN(C)C(=O)CSc1nnc([C@H](Cc2ccccc2)NC(=O)OC(C)(C)C)o1	-2.79%
O=S1(=O)N=C(Nc2ccc(N3CCOCC3)c(Cl)c2)c2ccccc21	12.7%
O=C(CCC(=O)c1cccs1)NCc1ccc(Cl)cc1	1.67%
CCCC(=O)C1=C(O)C(C(=O)OC)C(C)(C)CC1=Nc1ccc(N)cc1 (stereo not given)	0.65%
CCC(=NCc1ccccc1)C1=C(O)C(C(=O)OC)C(C)(C)CC1=O (stereo not given)	5.76%
CCCC(=NCc1ccccc1)C1=C(O)C(C(=O)OC)C(C)(C)CC1=O (stereo not given)	3.41%
CCCC(=Nc1ccccc1)C1=C(O)C(C(=O)OC)C(C)(C)CC1=O (stereo not given)	26.8%
O=S(=O)(NCCN1CCN(S(=O)(=O)c2ccccc2F)CC1)c1ccccc1F	1.35%

SMILES	inhibition
O=C1NC(=O)/C(=C\c2cn(CC(=O)N3CCOCC3)c3ccccc23)S1	-3.19%
O=C(COC(=O)/C=C/c1cc(Br)ccc1F)Nc1ccc2[nH]c(=O)[nH]c2c1	-2.89%
Cc1cccc(N2CC(C(=O)O)CC2=O)c1 (stereo not given)	-2.42%
Cc1ccc(SCC(=O)Nc2nnc(-c3ccco3)o2)cc1	6.62%
CC(=O)Nc1ccc(N=Cc2c(O)c3ccccc3oc2=O)cc1	-14.5%
Cc1ccc(-c2oc3ncnc(N)c3c2-c2ccc(C)cc2)cc1	-8.91%
COc1ccc(-c2oc3ncnc(N)c3c2-c2ccccc2)cc1	-1.94%
Cc1c(NC(=O)COc2ccc(C(C)C)cc2)c(=O)n(-c2ccccc2)n1C	-8.62%
CCCCCCC(O)(c1ccccc1)C(CN1CCOCC1)c1ccccc1 (stereo not given)	0.34%
Cc1noc(N)c1C(=O)Nc1ccc(F)c(Cl)c1	-9.43%
CCc1noc(C)c1C(=O)Nc1ccc(F)c(F)c1	-2.68%
Cc1nc2scc(-c3ccc(Cl)cc3)c2c(=O)o1	19.2%
CCOc1ccc(C(=O)COc2ccc(NC(C)=O)cc2)cc1	6.05%
CCOC(=O)C1=C(N)n2c(s/c(=C\c3ccncc3)c2=O)=C(C(=O)OCC)C1c1ccncc1 (stereo not given)	-12.8%
CCOC(=O)C1=c2s/c(=C\c3ccncc3)c(=O)n2C(N)=C(C(=O)OC)C1c1ccncc1 (stereo not given)	-6.47%
CCOC(=O)C1=c2s/c(=C\c3cccnc3)c(=O)n2C(N)=C(C(=O)OC)C1c1cccnc1 (stereo not given)	-8.08%
CCOC(=O)C1=C(C)NC(C)=C(C(=O)OCC)C1c1ccco1	22.4%
CCOC(=O)C1=C(N)n2c(s/c(=C\c3cccs3)c2=O)=C(C(=O)OCC)C1c1cccs1 (stereo not given)	-6.07% and -0.48%
CCOC(=O)C1=C(N)n2c(s/c(=C/c3ccccc3)c2=O)=C(C(=O)OCC)C1c1ccccc1 (stereo not given)	-3.94%
Cc1cc(SCC(=O)OC(C)C(=O)N(C)c2ccccc2)nc2ccccc12 (stereo not given)	-7.66%
COC(=O)c1ccc(CNC(=O)Cn2nnnc2CN(C)C(C)C)cc1	-4.98%
COCCNC(=O)CSc1cc(-c2ccccc2)c2ccc(OC)cc2n1	-24.8%
